# Assay results as given in ChEMBL document CHEMBL1961873, “Compounds: GSK PKIS; Assays: Nanosyn kinase panel” (2012).
# Columns and labels:
# [1] = target: Sphingosine kinase 1 (Homo sapiens) (UniProt Q9NYA1); settings: at 1 µM;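 further: mean SPHK1 inhibition value reported from the GSK PKIS kinase panel screen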
# [2] = target: T1, Sphingosine kinase 2 (Homo sapiens) (UniProt Q9NRA0); settings: at 0.1 µM
# T1 sequence (whole entry): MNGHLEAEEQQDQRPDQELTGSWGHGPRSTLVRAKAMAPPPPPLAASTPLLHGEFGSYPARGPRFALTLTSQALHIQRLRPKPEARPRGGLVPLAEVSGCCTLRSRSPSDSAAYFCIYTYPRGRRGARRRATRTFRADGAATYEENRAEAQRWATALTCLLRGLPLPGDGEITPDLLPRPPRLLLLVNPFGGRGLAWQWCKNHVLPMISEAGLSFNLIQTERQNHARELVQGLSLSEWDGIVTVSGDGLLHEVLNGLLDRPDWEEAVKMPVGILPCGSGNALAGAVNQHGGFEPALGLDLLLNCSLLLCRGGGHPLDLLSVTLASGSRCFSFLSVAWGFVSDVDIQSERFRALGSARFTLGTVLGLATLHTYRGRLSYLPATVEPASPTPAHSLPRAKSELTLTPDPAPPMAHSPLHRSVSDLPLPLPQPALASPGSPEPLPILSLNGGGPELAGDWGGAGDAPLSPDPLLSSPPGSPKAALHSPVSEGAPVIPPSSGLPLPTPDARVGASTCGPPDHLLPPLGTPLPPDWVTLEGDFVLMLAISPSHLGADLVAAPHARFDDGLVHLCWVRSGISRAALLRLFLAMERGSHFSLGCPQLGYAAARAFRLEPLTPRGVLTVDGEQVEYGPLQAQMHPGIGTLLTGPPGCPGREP
# [3] = target: T1, Sphingosine kinase 2 (Homo sapiens); settings: at 1 µM
# [4] = target: Casein kinase II subunit alpha (Homo sapiens) (UniProt P68400); settings: at 0.1 µM
# Casein kinase II subunit alpha (Homo sapiens), sequence (P68400 whole entry, looked up): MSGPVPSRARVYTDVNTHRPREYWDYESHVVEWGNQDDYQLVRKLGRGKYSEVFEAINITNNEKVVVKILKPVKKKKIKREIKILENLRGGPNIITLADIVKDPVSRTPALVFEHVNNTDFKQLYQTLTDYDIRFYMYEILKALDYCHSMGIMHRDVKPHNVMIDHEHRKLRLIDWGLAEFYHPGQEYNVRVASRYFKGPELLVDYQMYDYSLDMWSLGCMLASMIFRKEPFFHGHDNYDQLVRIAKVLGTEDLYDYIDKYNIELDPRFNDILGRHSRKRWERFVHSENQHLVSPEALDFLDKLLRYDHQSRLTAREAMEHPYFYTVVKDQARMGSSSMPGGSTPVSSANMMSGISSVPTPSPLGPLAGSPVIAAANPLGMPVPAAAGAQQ
# [5] = target: Casein kinase II subunit alpha (Homo sapiens) (UniProt P68400); settings: at 1 µM
# [6] = target: T2, Inhibitor of nuclear factor kappa-B kinase subunit alpha (Homo sapiens) (UniProt O15111); settings: at 0.1 µM
# T2 sequence (whole entry): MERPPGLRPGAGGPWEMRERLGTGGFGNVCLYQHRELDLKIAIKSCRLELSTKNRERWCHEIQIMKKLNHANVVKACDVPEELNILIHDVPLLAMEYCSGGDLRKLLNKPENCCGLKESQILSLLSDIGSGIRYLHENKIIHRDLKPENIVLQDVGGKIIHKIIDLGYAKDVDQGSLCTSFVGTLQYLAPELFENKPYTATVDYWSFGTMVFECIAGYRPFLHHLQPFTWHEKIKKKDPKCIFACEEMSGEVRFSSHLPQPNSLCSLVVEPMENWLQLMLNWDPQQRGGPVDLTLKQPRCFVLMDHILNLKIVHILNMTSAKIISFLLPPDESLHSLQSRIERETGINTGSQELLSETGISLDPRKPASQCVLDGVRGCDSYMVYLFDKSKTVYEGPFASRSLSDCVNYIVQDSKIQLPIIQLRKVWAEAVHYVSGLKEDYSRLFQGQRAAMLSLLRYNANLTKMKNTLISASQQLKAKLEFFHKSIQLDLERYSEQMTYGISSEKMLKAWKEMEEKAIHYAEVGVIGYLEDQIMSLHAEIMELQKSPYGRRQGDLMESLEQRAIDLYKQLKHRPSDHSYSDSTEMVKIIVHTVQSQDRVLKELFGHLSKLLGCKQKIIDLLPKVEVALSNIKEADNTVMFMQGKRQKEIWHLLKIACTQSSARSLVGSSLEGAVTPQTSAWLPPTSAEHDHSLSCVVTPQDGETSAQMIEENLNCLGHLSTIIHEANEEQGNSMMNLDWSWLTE
# [7] = target: T2, Inhibitor of nuclear factor kappa-B kinase subunit alpha (Homo sapiens); settings: at 1 µM
# [8] = target: T3, Inhibitor of nuclear factor kappa-B kinase subunit beta (Homo sapiens) (UniProt O14920); settings: at 0.1 µM
# T3 sequence (whole entry): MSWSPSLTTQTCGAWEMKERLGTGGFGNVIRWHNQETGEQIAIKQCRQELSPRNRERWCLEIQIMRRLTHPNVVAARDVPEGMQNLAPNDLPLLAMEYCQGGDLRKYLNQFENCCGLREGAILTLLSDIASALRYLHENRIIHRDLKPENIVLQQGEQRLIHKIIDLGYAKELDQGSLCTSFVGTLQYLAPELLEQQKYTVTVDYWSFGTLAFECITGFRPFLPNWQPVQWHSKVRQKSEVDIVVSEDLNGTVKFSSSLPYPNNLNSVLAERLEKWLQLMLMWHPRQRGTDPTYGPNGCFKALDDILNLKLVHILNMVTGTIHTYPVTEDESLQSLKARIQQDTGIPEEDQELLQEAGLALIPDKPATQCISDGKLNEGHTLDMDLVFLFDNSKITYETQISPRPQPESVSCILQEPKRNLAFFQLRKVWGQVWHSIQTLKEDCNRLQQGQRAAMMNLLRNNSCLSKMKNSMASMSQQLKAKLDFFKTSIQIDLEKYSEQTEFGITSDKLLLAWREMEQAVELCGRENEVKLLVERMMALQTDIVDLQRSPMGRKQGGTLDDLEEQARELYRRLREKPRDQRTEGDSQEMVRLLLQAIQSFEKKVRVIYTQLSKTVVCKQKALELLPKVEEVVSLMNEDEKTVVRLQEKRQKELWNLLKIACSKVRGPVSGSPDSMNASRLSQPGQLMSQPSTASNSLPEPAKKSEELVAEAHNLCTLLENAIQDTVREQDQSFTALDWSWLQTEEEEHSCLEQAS
# [9] = target: T3, Inhibitor of nuclear factor kappa-B kinase subunit beta (Homo sapiens); settings: at 1 µM
# [10] = target: T4, Inhibitor of nuclear factor kappa-B kinase subunit epsilon (Homo sapiens) (UniProt Q14164); settings: at 0.1 µM
# T4 sequence (whole entry): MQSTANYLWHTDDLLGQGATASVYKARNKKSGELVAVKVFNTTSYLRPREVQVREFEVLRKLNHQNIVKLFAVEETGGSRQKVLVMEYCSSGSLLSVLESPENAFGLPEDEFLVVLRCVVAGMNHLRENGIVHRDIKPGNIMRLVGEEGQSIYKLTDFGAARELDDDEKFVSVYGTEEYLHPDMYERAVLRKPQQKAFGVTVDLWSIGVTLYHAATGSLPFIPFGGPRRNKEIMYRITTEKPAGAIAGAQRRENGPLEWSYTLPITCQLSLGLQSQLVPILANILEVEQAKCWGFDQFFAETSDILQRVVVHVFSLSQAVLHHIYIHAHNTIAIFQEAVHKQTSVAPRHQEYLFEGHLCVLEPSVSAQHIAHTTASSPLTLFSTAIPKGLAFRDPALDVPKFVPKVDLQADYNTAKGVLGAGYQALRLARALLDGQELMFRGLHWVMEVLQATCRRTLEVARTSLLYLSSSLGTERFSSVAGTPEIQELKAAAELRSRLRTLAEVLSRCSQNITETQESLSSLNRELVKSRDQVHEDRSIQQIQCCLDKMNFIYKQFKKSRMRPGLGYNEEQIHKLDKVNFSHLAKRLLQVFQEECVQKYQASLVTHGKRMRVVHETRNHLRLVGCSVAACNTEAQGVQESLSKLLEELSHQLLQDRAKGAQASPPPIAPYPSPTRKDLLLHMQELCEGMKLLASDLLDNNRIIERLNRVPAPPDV
# [11] = target: T4, Inhibitor of nuclear factor kappa-B kinase subunit epsilon (Homo sapiens); settings: at 1 µM
# [12] = target: T5, Serine/threonine-protein kinase Nek1 (Homo sapiens) (UniProt Q96PY6); settings: at 0.1 µM
# T5 sequence (whole entry): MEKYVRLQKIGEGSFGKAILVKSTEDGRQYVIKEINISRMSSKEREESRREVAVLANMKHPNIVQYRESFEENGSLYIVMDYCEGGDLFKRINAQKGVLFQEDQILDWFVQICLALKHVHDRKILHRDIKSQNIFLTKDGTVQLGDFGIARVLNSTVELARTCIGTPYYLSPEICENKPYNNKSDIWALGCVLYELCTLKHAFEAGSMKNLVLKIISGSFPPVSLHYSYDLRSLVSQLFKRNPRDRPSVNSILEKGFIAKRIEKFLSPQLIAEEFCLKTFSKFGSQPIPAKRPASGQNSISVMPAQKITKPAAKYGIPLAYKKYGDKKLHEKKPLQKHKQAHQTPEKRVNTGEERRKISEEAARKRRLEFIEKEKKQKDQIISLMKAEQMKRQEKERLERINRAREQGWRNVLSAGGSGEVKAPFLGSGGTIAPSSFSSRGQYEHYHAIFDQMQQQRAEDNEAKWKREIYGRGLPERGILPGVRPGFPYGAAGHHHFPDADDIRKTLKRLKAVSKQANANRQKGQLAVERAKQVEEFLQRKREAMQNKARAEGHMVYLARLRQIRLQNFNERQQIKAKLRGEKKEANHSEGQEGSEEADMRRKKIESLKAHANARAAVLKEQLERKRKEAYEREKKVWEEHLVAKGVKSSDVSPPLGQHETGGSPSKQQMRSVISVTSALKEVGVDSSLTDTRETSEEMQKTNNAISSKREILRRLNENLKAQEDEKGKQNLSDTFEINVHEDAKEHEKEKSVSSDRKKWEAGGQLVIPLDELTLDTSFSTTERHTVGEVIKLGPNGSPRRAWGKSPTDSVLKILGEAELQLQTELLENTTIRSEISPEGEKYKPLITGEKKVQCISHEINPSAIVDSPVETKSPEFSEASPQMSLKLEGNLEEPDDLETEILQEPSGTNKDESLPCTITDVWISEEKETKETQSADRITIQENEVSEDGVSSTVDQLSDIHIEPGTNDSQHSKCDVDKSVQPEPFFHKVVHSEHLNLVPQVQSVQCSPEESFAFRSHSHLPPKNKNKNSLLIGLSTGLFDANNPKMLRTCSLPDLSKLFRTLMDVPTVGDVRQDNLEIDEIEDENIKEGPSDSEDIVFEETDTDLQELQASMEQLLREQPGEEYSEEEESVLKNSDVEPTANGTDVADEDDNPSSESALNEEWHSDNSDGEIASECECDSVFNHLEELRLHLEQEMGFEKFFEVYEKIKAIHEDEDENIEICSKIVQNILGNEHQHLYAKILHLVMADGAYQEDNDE
# [13] = target: T5, Serine/threonine-protein kinase Nek1 (Homo sapiens); settings: at 1 µM
# [14] = target: T6, Serine/threonine-protein kinase Nek2 (Homo sapiens) (UniProt P51955); settings: at 0.1 µM
# T6 sequence (whole entry): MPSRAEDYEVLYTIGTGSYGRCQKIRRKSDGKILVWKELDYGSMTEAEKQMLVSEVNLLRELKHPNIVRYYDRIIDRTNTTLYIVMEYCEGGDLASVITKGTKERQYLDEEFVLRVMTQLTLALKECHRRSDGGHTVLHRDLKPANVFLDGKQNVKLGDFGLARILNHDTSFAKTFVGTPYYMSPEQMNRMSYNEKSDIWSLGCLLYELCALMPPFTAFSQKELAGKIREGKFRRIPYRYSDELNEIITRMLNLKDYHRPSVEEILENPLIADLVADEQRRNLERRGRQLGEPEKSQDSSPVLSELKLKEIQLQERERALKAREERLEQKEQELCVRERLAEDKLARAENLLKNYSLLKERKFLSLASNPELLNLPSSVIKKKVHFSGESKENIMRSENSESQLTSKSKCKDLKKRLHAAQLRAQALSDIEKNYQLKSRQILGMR
# [15] = target: T6, Serine/threonine-protein kinase Nek2 (Homo sapiens); settings: at 1 µM
# [16] = target: Serine/threonine-protein kinase Nek6 (Homo sapiens) (UniProt Q9HC98); settings: at 0.1 µM
# Serine/threonine-protein kinase Nek6 (Homo sapiens), sequence (Q9HC98 whole entry): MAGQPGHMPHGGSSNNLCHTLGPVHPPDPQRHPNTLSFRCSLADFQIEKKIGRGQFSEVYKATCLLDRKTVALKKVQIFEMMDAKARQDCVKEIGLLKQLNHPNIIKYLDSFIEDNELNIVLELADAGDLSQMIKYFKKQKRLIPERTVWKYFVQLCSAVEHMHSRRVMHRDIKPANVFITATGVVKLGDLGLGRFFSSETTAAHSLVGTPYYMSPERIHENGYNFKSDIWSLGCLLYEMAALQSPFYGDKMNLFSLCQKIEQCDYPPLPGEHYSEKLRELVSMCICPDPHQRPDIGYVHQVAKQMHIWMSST
# [17] = target: Serine/threonine-protein kinase Nek6 (Homo sapiens) (UniProt Q9HC98); settings: at 1 µM
# [18] = target: Serine/threonine-protein kinase Nek7 (Homo sapiens) (UniProt Q8TDX7); settings: at 0.1 µM
# Serine/threonine-protein kinase Nek7 (Homo sapiens), sequence (Q8TDX7 whole entry, looked up): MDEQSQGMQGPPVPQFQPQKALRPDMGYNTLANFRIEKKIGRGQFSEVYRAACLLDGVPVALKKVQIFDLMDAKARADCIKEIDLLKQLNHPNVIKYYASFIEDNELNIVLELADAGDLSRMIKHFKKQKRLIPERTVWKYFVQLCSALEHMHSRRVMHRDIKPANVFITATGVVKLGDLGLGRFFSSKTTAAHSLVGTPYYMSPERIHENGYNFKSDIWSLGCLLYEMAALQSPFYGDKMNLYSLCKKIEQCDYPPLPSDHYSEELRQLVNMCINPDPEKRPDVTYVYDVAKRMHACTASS
# [19] = target: Serine/threonine-protein kinase Nek7 (Homo sapiens) (UniProt Q8TDX7); settings: at 1 µM
# [20] = target: T7, Serine/threonine-protein kinase Nek9 (Homo sapiens) (UniProt Q8TD19); settings: at 0.1 µM;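 further: reported value is the mean percent inhibition of NEK9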
# T7 sequence (whole entry): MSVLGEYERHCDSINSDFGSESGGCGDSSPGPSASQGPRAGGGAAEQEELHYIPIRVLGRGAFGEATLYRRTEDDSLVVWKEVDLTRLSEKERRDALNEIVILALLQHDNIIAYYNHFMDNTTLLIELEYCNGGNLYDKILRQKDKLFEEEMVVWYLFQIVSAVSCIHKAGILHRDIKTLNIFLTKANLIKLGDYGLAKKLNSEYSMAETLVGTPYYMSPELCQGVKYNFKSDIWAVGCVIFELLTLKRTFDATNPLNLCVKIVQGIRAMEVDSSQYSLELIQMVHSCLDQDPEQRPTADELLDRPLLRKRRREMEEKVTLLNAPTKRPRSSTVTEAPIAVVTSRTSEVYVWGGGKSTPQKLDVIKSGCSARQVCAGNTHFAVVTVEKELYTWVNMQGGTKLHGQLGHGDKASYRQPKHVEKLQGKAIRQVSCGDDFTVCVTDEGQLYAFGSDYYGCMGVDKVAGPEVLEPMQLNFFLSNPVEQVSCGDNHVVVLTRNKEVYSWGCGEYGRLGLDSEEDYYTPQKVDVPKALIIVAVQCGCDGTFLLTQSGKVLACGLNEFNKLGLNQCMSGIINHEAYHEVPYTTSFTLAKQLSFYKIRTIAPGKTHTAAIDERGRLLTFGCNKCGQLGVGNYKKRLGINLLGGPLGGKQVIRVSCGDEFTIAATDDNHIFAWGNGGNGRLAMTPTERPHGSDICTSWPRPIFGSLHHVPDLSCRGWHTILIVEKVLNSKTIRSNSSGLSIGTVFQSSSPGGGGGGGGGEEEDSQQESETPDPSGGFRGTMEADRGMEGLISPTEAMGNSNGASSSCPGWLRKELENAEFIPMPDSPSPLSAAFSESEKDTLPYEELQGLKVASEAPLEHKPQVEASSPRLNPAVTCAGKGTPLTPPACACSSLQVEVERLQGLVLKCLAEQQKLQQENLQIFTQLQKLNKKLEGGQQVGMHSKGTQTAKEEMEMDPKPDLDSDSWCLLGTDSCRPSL
# Sphingosine kinase 1 (Homo sapiens), sequence (Q9NYA1 whole entry): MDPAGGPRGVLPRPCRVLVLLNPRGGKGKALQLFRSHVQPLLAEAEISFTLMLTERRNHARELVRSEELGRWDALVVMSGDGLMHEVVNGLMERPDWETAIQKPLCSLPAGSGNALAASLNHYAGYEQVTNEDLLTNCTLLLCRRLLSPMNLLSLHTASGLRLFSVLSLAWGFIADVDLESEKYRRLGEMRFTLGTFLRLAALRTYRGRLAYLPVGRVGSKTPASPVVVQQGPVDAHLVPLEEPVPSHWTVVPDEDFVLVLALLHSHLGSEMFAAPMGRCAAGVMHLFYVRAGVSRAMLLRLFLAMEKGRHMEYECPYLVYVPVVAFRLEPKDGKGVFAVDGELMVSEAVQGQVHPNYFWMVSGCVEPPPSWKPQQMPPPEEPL
structure (smiles),measurement,setting,value
CCn1c(-c2nonc2N)nc2cncc(C(=O)N3CCNCC3)c21,inhibition,[1],-1.31%
same,inhibition,[2],2.81%
same,inhibition,[3],0.77%
same,inhibition,[4],4.04%
same,inhibition,[5],2.82%
same,inhibition,[6],1.05%
same,inhibition,[7],5.47%
same,inhibition,[8],6.46%
same,inhibition,[9],8.59%
same,inhibition,[10],12.2%
same,inhibition,[11],7.71%
same,inhibition,[12],4.64%
same,inhibition,[13],3.76%
same,inhibition,[14],3.46%
same,inhibition,[15],5.88%
same,inhibition,[16],1.92%
same,inhibition,[17],3.67%
same,inhibition,[18],2.41%
same,inhibition,[19],10.8%
same,inhibition,[20],6%
